Molecules are shown by their SMILES.

This assay in a line: Peg3 promoter luciferase inhibitors, potency, dose response, cell-based, HeLa, CREF/GAPDH counter-screen panel (AID 624167). Conditions: CREF/GAPDH counter-screens; run 1, dose range 1, at 100 µM (top of the series). For orientation: The purpose of a counterscreen is to sort out artefacts and off-target activity.
A word on the inhibition: it is the relative decrease from the control value, in per cent. On to `Nc1nonc1-n1nnc(C(=O)N/N=C/c2cc(Br)ccc2O)c1CNc1ccccc1`, for which the inhibition was found to be 70.2%.
Regarding `CCCCC(=O)NC(c1ccccc1OC)c1ccc2cccnc2c1O` (configuration not stated), the inhibition was 37.8%.
As to `O=C(CCSc1nc2ccccc2s1)N/N=C/c1c(O)ccc2ccccc12`, the inhibition is -10.4%.
With `CN1CCC2(CC1)N=C(c1ccc(F)cc1)C(=S)N2C(=O)c1ccc(C(C)(C)C)cc1`, the inhibition is 93.1%.
In the case of `CN(C)CC1CCC/C(=C\c2ccc(OC(=O)c3ccc(Cl)cc3)cc2)C1=O` (configuration not stated), the inhibition worked out at 76%.
`C/C(=N\NC(=O)c1cc(C2CC2)nc2ccccc12)c1ccc(O)cc1O`: the inhibition turned out to be 22.7%.
On to `O=C(COc1ccc2c(c1)CCC2)Nc1ccccn1`, for which the inhibition is 95.2%.
Take `CCCC(=O)NC(c1ccc(Cl)cc1)c1ccc2cccnc2c1O` (configuration not stated): the inhibition is 70.4%.
Regarding `CCc1ccc(/C=C2\SC(=S)N(CCCC(=O)NC3=NCCS3)C2=O)cc1`, the inhibition amounted to 79.8%.
As for `CCCC(=O)NC(c1ccc(OC)cc1)c1ccc2cccnc2c1O` (configuration not stated), the inhibition came to 67.4%.
On to `Cc1ccccc1CNC(=O)C1CCCN(c2nnc(C)c3c(C)n(-c4ccccc4)nc23)C1` (configuration not stated), for which the inhibition was found to be 97.3%.
As for `COc1ccccc1Nc1nc(-c2sc(NC(=O)c3ccco3)nc2C)cs1`, the inhibition came out at 18%.
As to `CCCCC(=O)NC(c1ccc(OC)cc1)c1ccc2cccnc2c1O` (configuration not stated), the inhibition is 21.2%.
With `COc1ccc(C(NC(=O)C(C)C)c2ccc3cccnc3c2O)cc1` (configuration not stated), the inhibition worked out at 31.4%.
To `O=C(Nc1ccc(Cc2ccncc2)cc1)c1ccc([N+](=O)[O-])o1` belongs 88.7%; to `O=C(CCn1cnc(-c2ccccc2)c1-c1ccccc1)N/N=C/c1ccccc1O`, 67.6%.
Take `CC(C)CCCCCCCCCCCCC(=O)NCC(=O)NC1C(O)C(O)C(Nc2ncnc3nc[nH]c23)OC1C(O)CO` (configuration not stated): the inhibition came to 94.6%.

(Values after PubChem BioAssay AID624167 (Sanford-Burnham Center for Chemical Genomics, 2012).)
